Reference: the supplement of paper PMC5499739
Whole data set: some 16,000 sequences, median “Z-score” near -0.37, cut for the highest 2% near 3.1. For the sample, the highest values were picked, then their nearest neighbours and some sequences at random.

What follows are sequences tested on RBM10 RRM1-ZnF-RRM2 (GST-tagged construct) (assay: RNAcompete 7-mer binding Z-score; higher = stronger binding preference).
Experimental: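 RNAcompete: 20 pmol GST-tagged RBM10 RNA-binding constructs were incubated with a designed RNA pool of about 241,000 sequences up to 41 nt (1.5 nmol) on glutathione beads for 30 min at 4 °C and washed. Bound RNAs were identified by microarray hybridisation. Each RNA 7-mer is scored by a one-sided Z-score of its enrichment, computed over probes that contain the 7-mer within longer pool sequences.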

Row | Sequence | RNAcompete 7-mer binding Z-score
1 | UGCUUGC | -0.73
2 | AAUAGGA | 1.57
3 | GGAUCAA | 1.19
4 | UCAAGCU | -0.621
5 | AGAAGAG | 1.61
6 | AUGGUGC | 0.789
7 | UCACAAG | -0.256
8 | UCAAUGC | -0.533
9 | ACGGUAC | 0.472
10 | AGUAAGA | 0.541
11 | GUGGAAC | 1.73
12 | AGAAGGU | 3.67
13 | UUCAAUA | -0.151
14 | CGGCACA | 0.133
15 | AAGGGAA | 4.17
16 | AAGCUCA | -0.635
17 | UCUUAUU | -0.803
18 | ACUAGGC | -0.235
19 | GCUUCCG | -0.799
20 | UGGGAGA | 2.56
21 | CAUGCAA | -0.289
22 | UUGGGGU | 2.84
23 | GCCUAUU | -0.901

Row | Sequence | RNAcompete 7-mer binding Z-score
24 | GCUGGGA | 1.69
25 | CUUAGCU | -0.832
26 | GGUGGAG | 3.9
27 | GGGUAGU | 3.17
28 | CAUAAGG | 0.548
29 | AGGUGGG | 3.44
30 | AUAGAGG | 1.79
31 | CACGAAA | -0.366
32 | GAUUGGG | 3.64
33 | CCGGGGA | 1.12
34 | GGCUUGU | -0.318
35 | UGGAAGU | 1.6
36 | GUUAGGU | 1.89
37 | UCGGUGA | 0.479
38 | ACCCAGC | -0.785
39 | AUCGGCG | 0.337
40 | UGGAGGG | 4.26
41 | GAAGUCG | 0.428
42 | GGCCAUG | 0.181
43 | GGGGUGU | 3.53
44 | CAUGAGG | 1.35
45 | GGUGGAA | 3.71
46 | GACGGGA | 2.3

Row | Sequence | RNAcompete 7-mer binding Z-score
47 | AAUAGGU | 1.27
48 | UGCGCAG | 0.0677
49 | ACAGUAA | 0.0677
50 | UGAGGGG | 3.5
51 | ACAGGGU | 3.11
52 | CACUGAG | -0.209
53 | AACAGGG | 3.73
54 | UCUUUUG | -0.632
55 | GGAGGGC | 3.27
56 | GUCAGAG | 0.406
57 | UUGGGAG | 2.51
58 | GUCGCUG | 0.0495
59 | CGCAAAG | -0.22
60 | CCGUUGG | 0.228
61 | UAGGGGA | 3.81
62 | GACAAGU | 0.148
63 | GGGGGUA | 3.52
64 | GAACGGC | 0.84
65 | UGAAGGU | 2.14
66 | UAUGAAC | -0.195
67 | AGUGGCA | 1.68
68 | AAGAUGU | 0.13
69 | AGGGGUG | 3.14

Row | Sequence | RNAcompete 7-mer binding Z-score
70 | GGCAACU | 0.0532
71 | CGAAGGU | 1.34
72 | GUAGGUG | 3.25
73 | AUAGGUG | 2.41
74 | ACGGAGG | 2.57
75 | GGGGGAG | 2.6
76 | AGUUCAA | -0.311
77 | UCUGUCC | -0.81
78 | CGCGGGG | 2.32
79 | GGUUGGC | 2.03
80 | GAGAGGG | 2.75
81 | AGGUUAC | 0.538
82 | UUAAGGA | 0.982
83 | CCGCUAC | -0.868
84 | UGAGGGU | 3.92
85 | GAAGGGU | 4.15
86 | GGGCAGA | 2.25
87 | UAAGGUU | 1.74
88 | CCCACCC | -0.337
89 | CGGGGGA | 2.53
90 | CUGGGGU | 1.79
91 | AGAGGUG | 2.05
92 | GCAGGGC | 1.51

Row | Sequence | RNAcompete 7-mer binding Z-score
93 | AAGGGAU | 3.44
94 | UGCAGGG | 2.53
95 | UGAGGUA | 1.87
96 | UGAUGGU | 1.26
97 | UUUGAGU | -0.213
98 | UGGGGUC | 2.62
99 | CGAAGUU | -0.235
100 | GAUGGAG | 3.16
101 | CGGGUUG | 2.32
102 | AGGUGGU | 2.19
103 | CGCUGGA | -0.027
104 | AGAUAGG | 2.87
105 | UGGUGUG | 2.21
106 | GGGAUGU | 2.88
107 | UGUAGAG | 0.978
108 | GAAUAGG | 3.18
109 | GGAUGGA | 3.36
110 | AUAGGCG | 1.16
111 | AGGCCCG | -0.759
112 | GUGGCGC | 1.46
113 | GUGGAGU | 2.86
114 | UUUGGGG | 2.13
115 | UUGCGGU | -0.0161

Row | Sequence | RNAcompete 7-mer binding Z-score
116 | UCUUAGC | -0.817
117 | CUAACGA | -0.566
118 | CGGGAAG | 2.07
119 | GUGGGUA | 3.07
120 | CGGUAGU | 0.37
121 | CCAGGGA | 1.51
122 | GCCAGCA | -0.205
123 | GUGGGAC | 2.4
124 | AGUAUUG | 0.024
125 | CGCUUUC | -0.77
126 | GGGAAAA | 3.43
127 | UGCUCCC | -0.821
128 | CAAAGGA | 1.34
129 | CGGGGAG | 2.54
130 | AGGGGGA | 2.14
131 | GGGAAGU | 2.76
132 | AUUGGGA | 2.99
133 | GGGAAUU | 1.91
134 | UGAUUGA | 0.00216
135 | CUGGCGG | 0.541
136 | UGUGGAG | 2.47
137 | AAAGGAG | 3.75
138 | GAUAUAG | 0.734

Row | Sequence | RNAcompete 7-mer binding Z-score
139 | GAUAAGU | 0.0969
140 | GCGGAGG | 3.25
141 | GUUAUCU | -0.395
142 | GUGGGUC | 2.4
143 | GGAGGCU | 1.29
144 | AAGGGAG | 4.04
145 | GGGUAGA | 3.84
146 | AGUAUAU | -0.351
147 | ACGGGAU | 1.88
148 | UUAGCGC | -0.617
149 | GAAAAGG | 4.73
150 | AAAAGGU | 2.52
151 | CCGCUAG | -0.588
152 | GUCAAUU | -0.602
153 | CCCUCUU | -0.89
154 | CGGAAGG | 2.53
155 | AGAAUGU | 0.184
156 | UAGGAGA | 1.78
157 | GGGAAUA | 3.15
158 | GGUGAGA | 2.68
159 | AAGGAAG | 4.04
160 | CUCGAAG | -0.318
161 | UGGAGAG | 2.12

Row | Sequence | RNAcompete 7-mer binding Z-score
162 | CCGGGUG | 1.62
163 | UGGAUAA | 1.07
164 | UGGGAGG | 4.58
165 | GAUGAGU | 1.01
166 | AGCGGGA | 3.24
167 | AAACUUU | -0.752
168 | UUCAUUU | -0.737
169 | AGCAGGG | 3.39
170 | AGGGUAC | 2.7
171 | AACCCUU | -1.03
172 | CAGGGAG | 3.08
173 | GGAUUGC | 0.88
174 | UGAGAGG | 1.8
175 | GGGGAUA | 3.16
176 | UACCCCU | -0.65
177 | GUGGGAA | 3.49
178 | UUUGCAA | -0.602
179 | GAGUGGU | 2.52
180 | AGUCGCG | -0.0634
181 | UGGGGUU | 2.78
182 | CUCCUAU | -0.956
183 | GGGAUAA | 3.36
184 | UGUGUGG | 1.79
